The record followed here is the supplement of paper PMC10849652.

Targets with a hit are over-represented here; the source holds about 7,900 in all. About 0.6% of all pairs of compound and target were hits. A number with no mark means an inactive call.

UniProt Q13523, sequence (Q13523 whole entry, looked up): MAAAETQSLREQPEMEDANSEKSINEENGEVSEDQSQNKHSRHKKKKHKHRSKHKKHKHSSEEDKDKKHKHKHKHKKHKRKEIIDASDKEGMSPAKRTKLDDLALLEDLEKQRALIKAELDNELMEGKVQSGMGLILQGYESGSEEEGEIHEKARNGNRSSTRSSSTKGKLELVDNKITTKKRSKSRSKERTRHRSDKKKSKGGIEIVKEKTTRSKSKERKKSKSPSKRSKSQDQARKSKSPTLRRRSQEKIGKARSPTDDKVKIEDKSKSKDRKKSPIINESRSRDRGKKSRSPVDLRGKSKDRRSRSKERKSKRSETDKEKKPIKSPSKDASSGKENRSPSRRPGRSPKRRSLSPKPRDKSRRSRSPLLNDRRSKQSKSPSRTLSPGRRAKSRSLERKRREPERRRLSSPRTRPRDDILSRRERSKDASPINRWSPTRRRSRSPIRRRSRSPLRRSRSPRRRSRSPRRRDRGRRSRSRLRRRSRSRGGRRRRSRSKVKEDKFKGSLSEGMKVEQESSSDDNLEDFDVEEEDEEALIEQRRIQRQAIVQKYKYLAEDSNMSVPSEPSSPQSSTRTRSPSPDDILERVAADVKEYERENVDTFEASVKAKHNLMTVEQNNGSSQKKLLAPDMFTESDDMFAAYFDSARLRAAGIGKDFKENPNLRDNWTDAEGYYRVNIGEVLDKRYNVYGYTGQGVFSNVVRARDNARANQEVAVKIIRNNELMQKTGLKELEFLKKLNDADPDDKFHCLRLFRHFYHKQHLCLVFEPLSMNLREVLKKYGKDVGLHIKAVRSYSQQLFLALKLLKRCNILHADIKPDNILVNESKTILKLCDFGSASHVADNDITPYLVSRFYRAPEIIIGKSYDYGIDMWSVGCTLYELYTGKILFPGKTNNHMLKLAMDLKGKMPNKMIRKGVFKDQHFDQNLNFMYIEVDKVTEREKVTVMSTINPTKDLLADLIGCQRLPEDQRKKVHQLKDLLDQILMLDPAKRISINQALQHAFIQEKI
UniProt Q15173, sequence (Q15173 whole entry, looked up): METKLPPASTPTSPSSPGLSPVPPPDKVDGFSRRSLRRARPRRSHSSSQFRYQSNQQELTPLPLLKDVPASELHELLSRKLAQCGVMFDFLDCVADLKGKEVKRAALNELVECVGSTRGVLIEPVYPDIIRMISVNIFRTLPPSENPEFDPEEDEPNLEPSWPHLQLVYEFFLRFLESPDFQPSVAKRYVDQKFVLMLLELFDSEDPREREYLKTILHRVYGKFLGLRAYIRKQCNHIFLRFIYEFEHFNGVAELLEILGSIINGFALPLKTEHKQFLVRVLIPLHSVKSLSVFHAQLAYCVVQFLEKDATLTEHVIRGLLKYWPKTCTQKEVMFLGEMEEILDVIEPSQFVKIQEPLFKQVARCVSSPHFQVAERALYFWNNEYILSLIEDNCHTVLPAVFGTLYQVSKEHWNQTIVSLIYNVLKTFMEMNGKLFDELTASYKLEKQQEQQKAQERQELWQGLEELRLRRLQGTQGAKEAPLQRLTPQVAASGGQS
UniProt Q8NDX5, sequence (Q8NDX5 whole entry, looked up): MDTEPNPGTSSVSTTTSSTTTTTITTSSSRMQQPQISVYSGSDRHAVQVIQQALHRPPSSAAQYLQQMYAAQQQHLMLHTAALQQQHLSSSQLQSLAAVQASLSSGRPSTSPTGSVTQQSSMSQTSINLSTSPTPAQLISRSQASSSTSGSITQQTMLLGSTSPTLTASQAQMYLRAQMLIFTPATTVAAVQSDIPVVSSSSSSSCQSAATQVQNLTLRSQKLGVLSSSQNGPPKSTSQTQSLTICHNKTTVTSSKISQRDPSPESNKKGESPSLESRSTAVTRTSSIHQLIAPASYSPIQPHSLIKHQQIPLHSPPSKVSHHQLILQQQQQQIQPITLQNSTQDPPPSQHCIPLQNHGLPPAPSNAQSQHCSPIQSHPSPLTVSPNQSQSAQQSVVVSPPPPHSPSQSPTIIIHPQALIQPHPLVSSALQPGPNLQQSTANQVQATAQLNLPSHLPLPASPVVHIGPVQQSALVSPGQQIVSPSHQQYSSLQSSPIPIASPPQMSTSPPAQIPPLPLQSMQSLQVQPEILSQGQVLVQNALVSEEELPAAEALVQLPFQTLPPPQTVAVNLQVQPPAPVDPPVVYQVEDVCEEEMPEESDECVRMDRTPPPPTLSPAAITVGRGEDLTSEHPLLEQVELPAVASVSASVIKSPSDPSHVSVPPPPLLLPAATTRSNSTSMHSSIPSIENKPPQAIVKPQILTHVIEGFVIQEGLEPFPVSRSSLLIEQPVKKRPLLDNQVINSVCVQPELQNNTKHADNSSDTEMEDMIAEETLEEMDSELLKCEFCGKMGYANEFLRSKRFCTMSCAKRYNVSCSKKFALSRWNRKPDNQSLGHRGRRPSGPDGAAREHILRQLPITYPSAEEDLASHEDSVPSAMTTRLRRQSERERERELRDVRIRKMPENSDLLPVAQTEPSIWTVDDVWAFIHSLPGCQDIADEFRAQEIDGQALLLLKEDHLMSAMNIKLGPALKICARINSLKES
UniProt P46020, sequence (P46020 whole entry, looked up): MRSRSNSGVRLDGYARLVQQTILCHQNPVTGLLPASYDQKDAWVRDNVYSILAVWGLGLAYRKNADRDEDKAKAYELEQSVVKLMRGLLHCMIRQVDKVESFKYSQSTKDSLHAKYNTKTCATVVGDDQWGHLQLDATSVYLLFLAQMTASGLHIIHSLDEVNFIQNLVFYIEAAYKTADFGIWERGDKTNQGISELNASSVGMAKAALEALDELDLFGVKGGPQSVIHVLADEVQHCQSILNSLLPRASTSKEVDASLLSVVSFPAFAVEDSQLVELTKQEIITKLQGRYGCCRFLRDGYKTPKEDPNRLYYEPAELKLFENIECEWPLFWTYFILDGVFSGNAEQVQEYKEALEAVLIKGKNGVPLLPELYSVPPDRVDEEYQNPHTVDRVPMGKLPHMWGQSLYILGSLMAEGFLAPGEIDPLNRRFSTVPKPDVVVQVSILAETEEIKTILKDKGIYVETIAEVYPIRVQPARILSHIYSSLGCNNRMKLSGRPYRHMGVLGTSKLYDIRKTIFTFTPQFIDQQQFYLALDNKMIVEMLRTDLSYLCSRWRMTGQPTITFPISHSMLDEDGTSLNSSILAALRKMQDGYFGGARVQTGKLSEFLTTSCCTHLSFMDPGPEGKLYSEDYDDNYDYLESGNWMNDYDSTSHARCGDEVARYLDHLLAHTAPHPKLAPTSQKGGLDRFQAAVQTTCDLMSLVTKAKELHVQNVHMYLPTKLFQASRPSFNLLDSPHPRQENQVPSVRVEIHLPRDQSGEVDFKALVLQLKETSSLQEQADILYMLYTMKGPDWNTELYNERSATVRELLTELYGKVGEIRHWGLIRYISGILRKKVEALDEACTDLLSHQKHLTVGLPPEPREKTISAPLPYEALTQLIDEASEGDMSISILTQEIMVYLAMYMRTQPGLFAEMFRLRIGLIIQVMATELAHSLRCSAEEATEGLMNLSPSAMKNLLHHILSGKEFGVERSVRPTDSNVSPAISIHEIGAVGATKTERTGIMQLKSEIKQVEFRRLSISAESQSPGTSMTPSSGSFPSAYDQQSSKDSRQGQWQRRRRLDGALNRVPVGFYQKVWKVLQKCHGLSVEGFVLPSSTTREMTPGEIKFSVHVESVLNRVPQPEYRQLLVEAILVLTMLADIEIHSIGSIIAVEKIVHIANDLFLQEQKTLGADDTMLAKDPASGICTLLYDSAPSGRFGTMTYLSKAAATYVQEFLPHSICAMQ
UniProt Q9BTU6, sequence (Q9BTU6 whole entry, looked up): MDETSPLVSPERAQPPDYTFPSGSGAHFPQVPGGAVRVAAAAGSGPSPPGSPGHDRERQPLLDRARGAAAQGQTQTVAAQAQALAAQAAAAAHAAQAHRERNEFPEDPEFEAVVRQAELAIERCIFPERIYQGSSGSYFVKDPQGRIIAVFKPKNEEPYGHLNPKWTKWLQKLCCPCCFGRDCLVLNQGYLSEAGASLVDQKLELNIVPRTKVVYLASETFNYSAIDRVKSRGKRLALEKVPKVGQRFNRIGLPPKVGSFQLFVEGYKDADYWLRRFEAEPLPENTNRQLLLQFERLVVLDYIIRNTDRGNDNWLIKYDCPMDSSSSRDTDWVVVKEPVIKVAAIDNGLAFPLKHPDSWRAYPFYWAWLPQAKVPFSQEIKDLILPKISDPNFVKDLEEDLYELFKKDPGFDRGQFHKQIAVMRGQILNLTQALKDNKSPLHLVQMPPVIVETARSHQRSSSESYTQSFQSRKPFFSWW
UniProt Q9H307, sequence (Q9H307 whole entry, looked up): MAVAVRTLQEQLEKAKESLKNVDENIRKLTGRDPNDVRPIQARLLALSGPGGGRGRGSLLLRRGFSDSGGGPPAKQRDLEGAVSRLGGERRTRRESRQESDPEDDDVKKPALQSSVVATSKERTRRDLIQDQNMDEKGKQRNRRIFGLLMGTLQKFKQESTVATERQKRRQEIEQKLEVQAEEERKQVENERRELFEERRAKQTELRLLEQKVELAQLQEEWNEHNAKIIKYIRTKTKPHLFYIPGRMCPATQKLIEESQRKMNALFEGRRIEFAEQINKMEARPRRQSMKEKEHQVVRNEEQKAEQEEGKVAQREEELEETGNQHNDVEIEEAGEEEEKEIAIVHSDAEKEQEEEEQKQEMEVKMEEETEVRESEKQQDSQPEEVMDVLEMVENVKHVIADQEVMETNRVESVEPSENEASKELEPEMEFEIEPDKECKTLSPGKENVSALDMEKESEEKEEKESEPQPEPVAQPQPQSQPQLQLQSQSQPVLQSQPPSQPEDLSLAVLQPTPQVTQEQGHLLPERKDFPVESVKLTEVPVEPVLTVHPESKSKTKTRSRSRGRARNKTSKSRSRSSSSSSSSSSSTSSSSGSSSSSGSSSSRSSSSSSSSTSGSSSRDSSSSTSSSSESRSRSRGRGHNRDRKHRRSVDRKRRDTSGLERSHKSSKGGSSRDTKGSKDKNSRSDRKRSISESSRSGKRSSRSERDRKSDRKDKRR

Compound in the assay: C1=CC=C(C=C1)[C@H](COC2=CC3=C(C=C2)NC(=O)N3)NC(=O)C4=CC=CN(C4=O)CC5=CC(=C(C=C5)F)F
In words: log2 fold change, soluble protein after heating vs DMSO (PISA); higher = thermal stabilisation; K562 cells, 10 uM, 30 min; active = over 0.2 and 3.5 SD of the protein, either way, in both replicates (recomputed). The procedure, abridged:
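K562 cells (2×10^6 cells/mL) were treated with 10 μM compound for 30 min, and aliquots were heated for 3 min over 48°C-58°C. Pooled aliquots were extracted in PBS with 0.5% NP-40 at 4°C, and the supernatant after 21,000xg for 90 min was measured by TMTpro 16plex LC-MS/MS with channel sums equalised. Reported thermal stability, relative to control samples and from duplicates, is a log2 fold change.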
Regarding PDE4DIP isoform 4 (UniProt Q5VU43), the log2 fold change was 0.023. As for PSMA3 (UniProt G3V4X5), the log2 fold change is -0.073. The result for PKM isoform 2 (UniProt P14618) reads 0.063. Then PHKA1 (UniProt P46020), with 0.028.

As to PAN2 (UniProt Q504Q3), the log2 fold change was -0.298.

For PCBP2 (UniProt F8VZX2), the log2 fold change was -0.1. For the target PNN (UniProt Q9H307), the log2 fold change is 0.084. The result for PRIM2 (UniProt P49643) reads -0.07; that for PPP1R12C (UniProt Q9BZL4), -0.16. The result for PI4K2A (UniProt Q9BTU6) reads 0.015; that for PHC3 isoform 7 (UniProt Q8NDX5), -0.023.

For the target PTP4A3 (UniProt O75365), the log2 fold change was 0.037. Then PRUNE1 (UniProt Q86TP1), with -0.025; and PPP2R5B (UniProt Q15173), with -0.058. Then PRKD3 (UniProt O94806), with -0.103; and PSMC3 (UniProt E9PLG2), with 0.03.

Turning to PRPF4B (UniProt Q13523), the log2 fold change was 0.118.

Turning to POTEI (UniProt P0CG38), the log2 fold change is 0.025.

For PSMB9 (UniProt P28065), the log2 fold change was 0.182. Then PITRM1 isoform 2 (UniProt Q5JRX3), with 0.064; and PCNX1 (UniProt Q96RV3), with 0.064. Then PCF11 (UniProt O94913), with -0.319; and PMVK (UniProt Q15126), with -0.156; and POLA1 (UniProt P09884), with -0.059.
